Our source for the growth values is PubChem BioAssay (NCI).

Molecules are shown by their SMILES. Values joined by “and” are separate entries in the source; they are usually repeats but may differ in a detail not shown here. Equal values may be shown once. This is part of a sample that, as a whole, favours compounds with a hit. Of some 83,000 tested, about 20% had one in any assay.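 Cells were grown in 96-well plates and exposed to the test compound at a single concentration for 48 hours; results are reported as percent growth, with values below 10 considered active.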 Unmarked numbers belong to inactive results. Active and inactive are the calls of the source.

The subject of this assay is MDA-MB-468 breast. The experiment in a line: NCI-60 one-dose screen, 48 h (100 = growth as untreated, 0 = no growth, -100 = all killed). Particulars: 10 µM unless noted.
As to `COc1ccc(/C=C2\Oc3cc(OCCN4CCC(Cc5ccccc5)CC4)ccc3C2=O)cc1OC`, the growth was 31%.

On to `Cc1cc(C)c([O-])c(CN(C)CCN(C)Cc2cc(C)cc(C)c2[O-])c1.O=C([O-])c1cccc(C(=O)[O-])n1.[Ti+4]`, for which the growth was -8.96% (active).

`CC1CCc2c(sc3nc(SCC(=O)N/N=C/c4cccc(O)c4O)n(-c4ccccc4)c(=O)c23)C1` (stereo not given): the growth is 77.7%.

As for `CCCCCCCCSc1ncnc2c1ncn2CO`, the growth was 11.9%.

Turning to `COC(=O)c1nc(=S)[nH]c(C(=O)OC)c1C(=O)c1ccccc1`, the growth is 97.3%.

In the case of `O=C(CN1CCCCC1)Nc1ccc2oc(=O)ccc2c1`, the growth was 107%.

As to `Clc1ccc2c(NCCCNC3CCCCC3)ccnc2c1`, the growth is 85.3%.

Take `O=S(=O)(O)c1ccc(F)cc1`: the growth is 122%.

For the compound `c1ccc(Nc2ccccn2)nc1`, the growth is 93.3%.

`COC(=O)[C@]12CC[C@@H](C)[C@H](C)[C@@H]1C1=CC[C@@H]3[C@@]4(C)C(C=O)=C[C@@](C)(COC(C)=O)C4=CC[C@@]3(C)[C@]1(C)CC2`: the growth was -3.02% (active).

As for `O=C(CCCn1c2c(sc3ccccc32)c(=O)n2nnc(-c3ccccc3)c12)NCCc1cnc[nH]1`, the growth is -91% (active).

For `COc1cccc(-c2nn(-c3ccccc3)cc2-c2ccnc(N3CCN(C(=O)c4ccccc4)CC3)c2)c1`, the growth was 82.3%.

Turning to `O=Cc1ccc(Cl)c(Cl)c1`, the growth was 119%.

With `COc1cc2c(cc1OC)C(=O)/C(=C/c1cc(-c3ccc4c(c3)OCO4)n[nH]1)C2`, the growth is -26.4% (active).

On to `O=C1C(=O)c2c(ccc3ccccc23)-c2ccccc21`, for which the growth is -79.9% (active).

Consider `CCC(C)C1NC(=O)c2nc(oc2-c2ccccc2)-c2csc(n2)-c2csc(n2)-c2nc(oc2C)-c2coc(n2)CNC(=O)C(C(C)CC)NC1=O` (stereo not given), for which the growth was -76.9% (active).

Regarding `O=[N+]([O-])c1cccc(N=NNc2cccc([N+](=O)[O-])c2)c1`, the growth is 57.9%.

With `Nc1ncnc2c1C(c1ccc([N+](=O)[O-])cc1)c1sc3c(F)cccc3c1O2` (stereo not given), the growth was -15% (active).

On to `CC1(C)CC[C@]2(C(=O)O)CC[C@]3(C)C(=CC[C@@H]4[C@@]5(C)C[C@@H](Cc6cn([C@@H]7O[C@H](CO)[C@@H](O)[C@H](O)[C@H]7O)nn6)[C@H](O)C(C)(C)[C@@H]5CC[C@]43C)[C@@H]2C1`, for which the growth was 87%.

Consider `CCN(CC)c1ccc(N=C2C=CC(=O)C=C2NC(C)=O)cc1`, for which the growth is 98.7%.

On to `COc1cc2c(cc1OC)-c1ccc3cc4c(cc3c1N(CCN(C)C)C2)OCO4`, for which the growth is -30.4% (active).

For the compound `Cc1c(N)ccc(-c2ccc(N)c(C)c2S(=O)(=O)O)c1S(=O)(=O)O`, the growth is 115%.

On to `O=[N+]([O-])c1ccccc1N(S(=O)(=O)c1ccccc1)S(=O)(=O)c1ccccc1`, for which the growth is 106% and 90%.

As for `O=c1oc2ccc(F)cc2c(=O)n1-c1ccc(Br)cc1F`, the growth was 0.698% (active).

Regarding `O=C(Nc1cccc(-c2ccc(N3CCOCC3)nn2)c1)Nc1cccc(C(F)(F)F)c1`, the growth was 29.1%.

As for `COc1cc(-c2cncn2-c2ccc(-c3nc4ccc(F)cc4s3)cc2)ccc1F`, the growth was 56.8%.

With `COc1ccc2sc3c(NCCO)nc4ccccc4c3c(=O)c2c1`, the growth was 109%.

Regarding `COc1cc(CNC(=O)Cc2ccccc2[N+](=O)[O-])ccc1OCC(=O)NO`, the growth was 98.7%.

Consider `O=C1/C(=C/c2ccccc2)CCc2nc3ccccc3c(/C=C/c3ccc(Cl)cc3)c21`, for which the growth is 83.5%.

As to `Cc1cccc(/C=N/n2c(-c3ccc(Cl)cc3)nc3c(Br)cc(Br)cc3c2=O)c1`, the growth is 46.7%.

For `O=C(O)CCCCCNC(=O)OCc1ccccc1`, the growth is 116%.

Take `CN(C)CCN1CCN(c2ncccc2C2Nc3ccccc3-n3cccc32)CC1` (stereo not given): the growth was 109%.

For the compound `COCc1nc(NS(=O)(=O)c2ccc(N)cc2)nc(C)c1Br`, the growth was 99.1%.

Turning to `COc1ccc(-c2nnc3n(C)c(=O)c4ccccc4n23)cc1N`, the growth is -6.61% (active).

Take `CC(=O)N/C(=C1/OC(C(O)C(O)C(O)CO)CN1C)[P+](c1ccccc1)(c1ccccc1)c1ccccc1` (stereo not given): the growth is 106%.

Take `COc1ccc(S(=O)(=O)c2ccc(F)cc2)cc1`: the growth is 105%.

As for `Cc1nc2ccc(-n3c(-c4ccc(Cl)cc4)nc4ccccc4c3=O)cc2n1Cc1ccccc1`, the growth is 77.6%.

`NNCCc1ccccc1`: the growth is 113% and 89.6%.

For `N#Cc1c(-c2ccccc2)nc(SCc2nnc(-c3ccc(Cl)cc3)o2)[nH]c1=O`, the growth was 103%.

`COc1ccc(CN2CCc3c(Sc4ccccc4)nc(N)nc3C2=O)c(OC)c1`: the growth was 48.2%.
